Data on 26 compounds can be found in PubChem BioAssay AID2557 (NMMLSC, 2010).

Screen size: about 330,000 compounds; about 650 (0.2%) were called active. Rule as the data show it: active = inhibition above about 50%; inactive = the rest. Shown is part of a subset that was picked to be rich in actives.

Chain of Integrin alpha-4 (Homo sapiens) (P13612 whole entry, looked up): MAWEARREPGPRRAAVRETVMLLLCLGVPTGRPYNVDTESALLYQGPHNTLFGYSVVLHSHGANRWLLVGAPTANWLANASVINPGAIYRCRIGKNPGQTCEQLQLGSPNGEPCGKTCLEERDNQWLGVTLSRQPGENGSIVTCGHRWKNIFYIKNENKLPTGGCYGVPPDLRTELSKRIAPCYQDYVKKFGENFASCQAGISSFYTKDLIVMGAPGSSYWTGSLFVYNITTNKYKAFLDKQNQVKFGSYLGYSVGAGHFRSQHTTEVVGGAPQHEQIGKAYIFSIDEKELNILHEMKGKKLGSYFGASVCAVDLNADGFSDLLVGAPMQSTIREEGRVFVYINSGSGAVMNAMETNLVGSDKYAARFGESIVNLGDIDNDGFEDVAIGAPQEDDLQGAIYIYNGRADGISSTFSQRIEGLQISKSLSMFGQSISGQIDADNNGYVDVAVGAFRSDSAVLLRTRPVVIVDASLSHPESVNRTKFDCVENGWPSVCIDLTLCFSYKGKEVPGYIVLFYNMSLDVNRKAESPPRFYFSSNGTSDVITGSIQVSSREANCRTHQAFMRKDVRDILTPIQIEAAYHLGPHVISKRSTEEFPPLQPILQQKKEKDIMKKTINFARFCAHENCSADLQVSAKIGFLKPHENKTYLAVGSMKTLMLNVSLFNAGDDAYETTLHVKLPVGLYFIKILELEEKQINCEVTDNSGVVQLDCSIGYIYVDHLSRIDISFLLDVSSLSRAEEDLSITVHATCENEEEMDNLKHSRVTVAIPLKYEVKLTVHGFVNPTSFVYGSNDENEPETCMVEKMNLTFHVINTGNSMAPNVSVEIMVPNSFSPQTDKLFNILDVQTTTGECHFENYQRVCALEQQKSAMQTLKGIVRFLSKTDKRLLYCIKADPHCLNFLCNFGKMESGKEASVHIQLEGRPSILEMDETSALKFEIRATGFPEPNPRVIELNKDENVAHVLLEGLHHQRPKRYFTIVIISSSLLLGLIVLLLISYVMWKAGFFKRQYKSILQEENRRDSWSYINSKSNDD

The experiment addresses Integrin alpha-4 (Homo sapiens) (UniProt P13612). The experiment in a line: VLA-4 integrin binding inhibitors – MLPCN library, flow cytometry, VLA-4 expressing cells, VLA-4 allosteric modulator project, primary screen (AID 2557). Particulars: ligand binding flow cytometry, stronger effect = higher value, about 7 µM as worked out from the volumes in the protocol.
For `Cc1c(NC(=O)c2c([N+](=O)[O-])cnn2C)c(=O)n(-c2ccccc2)n1C`, the inhibition (usually the relative decrease from the control value, in per cent) is 17.6% (inactive).

For the compound `CC[C@@H]1CCCCc2ccccc2[C@@H](C(=O)C[C@H](O)CC(C)=O)OC1=O`, the inhibition was -25.7% (inactive).

As to `CC/C(O)=C1\C(=O)CC(C)(C)CC1=NCCc1nc2ccccc2[nH]1`, the inhibition was 55.8% (active).

As for `CCN(CC(=O)Nc1c(F)cccc1F)C(=O)c1ccc(-c2ccccc2)cc1`, the inhibition was -6.8% (inactive).

As to `C=CCSc1nnc2c(n1)-c1cccc3cccc-2c13`, the inhibition is -4.2% (inactive).

Turning to `CCNC(=S)NNC(=O)C1CCN(Cc2ccccc2)CC1`, the inhibition was 8.74% (inactive).

For `FC(F)Oc1ccccc1NC(=S)Nc1cccc(Cl)c1Cl`, the inhibition is 21.2% (inactive).

As to `COc1ccc(Nc2cc(Sc3ccc(OC)cc3)ncn2)cc1`, the inhibition was 4.33% (inactive).

Consider `CN1CCN(C(=O)Cn2c(C(F)(F)F)nc3ccccc32)CC1`, for which the inhibition was 5.72% (inactive).

Regarding `COc1ccccc1N1CCN(c2ncnc3sc(C)c(-c4ccccc4)c23)CC1`, the inhibition is -10.6% (inactive).

Turning to `O=C(Nc1ncccc1O)c1ccc(C(=O)c2ccccc2)cc1`, the inhibition was 16.6% (inactive).

Consider `COCCN1C(=O)C(=O)/C(=C(/O)c2ccc(S(=O)(=O)N3CCCCC3)cc2)C1c1ccc(OC)c(OC)c1` (stereo unspecified), for which the inhibition was -2.1% (inactive).

Take `Cc1cc2cc3c(N)[nH]nc3nc2cc1C`: the inhibition is 10.6% (inactive).

`Brc1cc(Br)c(Oc2cc(Br)c(Br)cc2Br)cc1Br`: the inhibition is 11.2% (inactive).

Take `COCCNC(=O)Cn1cc2c(n1)CCCCC2`: the inhibition is 54.5% (active).

For `CC1=C(C(N)=O)C(c2ccc(F)cc2)n2nc(CCCO)nc2N1` (stereo unspecified), the inhibition is -3.48% (inactive).

Consider `Cc1cc(C)cc(NC(=O)COC(=O)c2cc(C)oc2C)c1`, for which the inhibition was 3.64% (inactive).

As for `Cc1cc(C)n(CC(O)CN(c2ccccc2)S(=O)(=O)c2ccc3ccccc3c2)n1` (stereo unspecified), the inhibition was 50.2% (active).

Turning to `O=C(CSc1nnc(-c2ccco2)n1-c1ccccc1)NCCc1ccccc1`, the inhibition was 4.12% (inactive).

As for `Cc1cccc2nc(CSc3nc4[nH]ncc4c(=O)n3-c3cccc(Cl)c3)cc(=O)n12`, the inhibition was 0.93% (inactive).

For the compound `Cc1noc(C)c1CSCC(=O)N(CCC(C)C)c1c(N)n(Cc2ccccc2)c(=O)[nH]c1=O`, the inhibition was -2.16% (inactive).

Turning to `Cc1cc(C(=O)OCC(=O)Nc2ccc(F)c(F)c2)c(C)o1`, the inhibition is 49.7% (active).

On to `Cc1ccc(N(C(=O)CNC(=O)c2ccco2)C(C(=O)NC2CCCC2)c2ccncc2)cc1` (stereo unspecified), for which the inhibition was -11.3% (inactive).

On to `COc1cccc(N2CCN(C3CC(=O)N(c4ccc(Cl)cc4)C3=O)CC2)c1` (stereo unspecified), for which the inhibition is 94.7% (active).

Consider `Cc1ccc(-c2cc(N)on2)cc1`, for which the inhibition is 19.5% (inactive).

Turning to `Cc1ccc(S(=O)(=O)N2CCN(C(=O)COC(=O)CNC(=O)c3ccc(C(C)(C)C)cc3)CC2)c(C)c1`, the inhibition was -0.38% (inactive).
